Reference: PubChem BioAssay
“And” between values parts separate entries of the source, which are not always exact repeats. Equal values may be shown once. Unmarked numbers belong to inactive results. The source made the active and inactive calls. Unless noted, no stated cut-off is given here; in the data, active means inhibition above about 28%; inactive means the rest.

test system: not listed separately; assay: StAR promoter reporter inhibitors, counter-screen for LRH-1 inverse agonist project, cell-based, luminescence, high throughput (AID 651611); conditions: StAR promoter luciferase reporter counterscreen, at 3.6 µM, hits give high values

SMILES | inhibition
COc1ccc(NC(=O)Cn2c(C)cc(=O)c3ccccc32)cc1 | 0.15%
CCN(CC)S(=O)(=O)c1ccc(N2CCOCC2)c(NC(=O)c2[nH]c(C)c(C(C)=O)c2C)c1 | 61.6% (active)
COc1ccc2c(c1)/C(=C/c1cc(OC)c(OC)c(OC)c1)C(=O)N2 | 52% (active)
C[n+]1c2cc(N)ccc2cc2ccc(N)cc21 | 34.8% (active) and 28.5% (active)
CC(Cl)C(=O)Nc1ncc(C(F)(F)F)cc1Cl (stereo not given) | 13.3%
COc1c(/C=N/NC(N)=S)c(C)nn1-c1ccccc1 | 1.43%
CC(C)N1CCc2c(sc(NC(=O)c3ccc([N+](=O)[O-])o3)c2C(N)=O)C1 | 37.6% (active)
C=CCOc1ccccc1CN(C(=O)CCl)c1ccc2c(c1)OCO2 | 7.87%
Cc1no[n+]([O-])c1COc1ccc(/C=N/n2nnnc2N)cc1 | -1.3%
O=C(NCc1ccc2c(c1)OCO2)c1cc([N+](=O)[O-])ccc1N1CCCCC1 | 44.1% (active)
CCc1cc(=O)oc2c(C)c(OCC(=O)NCCN3CCOCC3)ccc12 | -3.34%
CO/N=C\C(=N\Nc1ccc(OC)cc1)C(=O)c1ccccc1 | -11.7%
Cc1cccc(NC(=O)COC(=O)Cc2cccs2)c1C | 0.39%
CC(=O)Nc1cc(-c2ccc(F)cc2)cn2c(-c3ccc(S(C)(=O)=O)cc3)cnc12 | 12.6%
CC(=O)N1CCN(c2ccc(NC(=O)c3cccc([N+](=O)[O-])c3)cc2)CC1 | -1.56%
COc1ccc(C2=Nn3c(nnc3-c3ccccc3OC)SC2)cc1OC | 52.6% (active)
CCn1c(=NC(=O)CCS(=O)(=O)c2ccccc2)sc2cccc(OC)c21 | 6.25%
O=C(c1cc(-c2ccco2)nc2ccccc12)N(Cc1nnc(-c2ccc(Cl)cc2)o1)C1CC1 | -6.37%
Cc1ccc(NC(=O)CN2CCC(NC(=O)C3CCCCC3)CC2)c(Br)c1 | 11.8%
Cc1ccc(Cn2nc(C)c(NC(=O)c3noc4c3CCCCC4)c2C)cc1 | 14.1%

SMILES | inhibition
CCOC(=O)C(C)Oc1cccc2c(=O)n(CC(=O)Nc3ccc(OCC)cc3)ccc12 (stereo not given) | 4.74%
COc1ccc(C2=CC(=O)CC(C)(C)C2)cc1OC | -7.16%
Cc1cc(C)c2c(NC(=O)CCl)nn(C)c2n1 | 46.8% (active)
CCCCNC(=O)CSc1nc2ccc(NC(=O)CSc3nnc(COc4ccccc4C)n3C)cc2s1 | 2.43%
O=C(CN1CCN(S(=O)(=O)c2cc(Cl)ccc2Cl)CC1)Nc1ccc2c(c1)OCCO2 | 19%
CCCN1Cc2cccc(C(=O)NC(C)c3cccs3)c2C1=O (stereo not given) | -7.74%
O=[N+]([O-])c1ccc(Sc2nnnn2-c2ccccc2)c(Cl)c1 | 5.41%
CCOc1ccc(Br)cc1/C(C)=N\NC1=NCCN1 | 1.83%
COc1ccc(C2=CC(=O)OC3(CCCC3)O2)cc1 | 15%
O=C(CCl)NCc1cc(-c2ccc(Cl)cc2)no1 | 43.5% (active)
CCN1CCN(c2ccc(S(=O)(=O)N3CCCCC3)cc2NC(=O)/C=C/c2ccc([N+](=O)[O-])cc2)CC1 | 0.06%
Cc1ccc(C)c(NC(=O)CSc2nnc(-c3ccccc3)n2N)c1 | -26.9%
COc1ccc(CC(N)c2csc(Nc3ncccn3)n2)cc1 (stereo not given) | 49.2% (active)
Cc1cccc(NC(=O)CSC2=NN3CCCC(=O)N=C3S2)c1C | -10.1%
Cc1cc(-c2nn3c(-c4ccccc4)nnc3s2)c2ccccc2n1 | 7.3%
CN(Cc1cccs1)c1nc(-c2cccnc2)nc2ccccc12 | 9.82%
COc1ccc(NC(=O)CSc2nnc(-c3ccccn3)n2N)cc1Cl | 20.3%
CCCc1cc(NCC2CCCO2)n2c(nc3ccccc32)c1C#N (stereo not given) | -0.55%
COc1cccc2c1C(=O)c1c(O)c3c(c(O)c1C2=O)C[C@@](O)(C(C)=O)C[C@@H]3O[C@H]1C[C@H](N)[C@H](O)[C@H](C)O1 | 76.5% (active)
CCc1ccccc1NC(=O)CSc1nnc([C@@H](NC(=O)OC(C)(C)C)C(C)CC)o1 (stereo not given in full) | -3.97%

target: Nuclear receptor subfamily 5 group A member 2 (Homo sapiens) (UniProt O00482); assay: LRH-1 (NR5A2) inverse agonists, retest, confirmation, cell-based, luminescence (AID 651613; in the data active means inhibition above about 42%;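 further: HEK293T cells co-transfected with LRH-1 and StAR promoter luciferase reporter; 0% = vehicle wells and 100% = parental cells lacking receptor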); conditions: cell-based LRH-1 luciferase reporter, inverse agonism; at 3.6 µM; hits give high values
Sequence (O00482 whole entry, looked up): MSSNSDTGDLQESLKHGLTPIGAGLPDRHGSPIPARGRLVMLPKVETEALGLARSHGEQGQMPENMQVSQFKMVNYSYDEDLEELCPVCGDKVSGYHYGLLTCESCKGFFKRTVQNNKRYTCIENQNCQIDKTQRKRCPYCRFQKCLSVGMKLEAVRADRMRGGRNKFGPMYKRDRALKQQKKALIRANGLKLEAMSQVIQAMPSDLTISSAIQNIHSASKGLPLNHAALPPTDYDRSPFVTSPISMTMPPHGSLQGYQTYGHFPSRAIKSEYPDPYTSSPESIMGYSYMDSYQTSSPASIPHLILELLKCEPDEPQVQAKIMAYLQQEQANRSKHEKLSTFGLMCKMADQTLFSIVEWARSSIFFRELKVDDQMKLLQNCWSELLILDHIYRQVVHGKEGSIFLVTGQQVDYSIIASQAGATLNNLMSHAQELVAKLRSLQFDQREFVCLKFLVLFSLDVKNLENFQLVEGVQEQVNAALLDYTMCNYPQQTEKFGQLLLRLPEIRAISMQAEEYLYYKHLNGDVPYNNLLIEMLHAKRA

SMILES | inhibition
COc1ccc(NC(=O)Cn2c(C)cc(=O)c3ccccc32)cc1 | 64.9% (active)
CCN(CC)S(=O)(=O)c1ccc(N2CCOCC2)c(NC(=O)c2[nH]c(C)c(C(C)=O)c2C)c1 | 51.5% (active)
COc1ccc2c(c1)/C(=C/c1cc(OC)c(OC)c(OC)c1)C(=O)N2 | 51% (active)
C[n+]1c2cc(N)ccc2cc2ccc(N)cc21 | 109% (active) and 105% (active)
CC(Cl)C(=O)Nc1ncc(C(F)(F)F)cc1Cl (stereo not given) | 58.9% (active)
COc1c(/C=N/NC(N)=S)c(C)nn1-c1ccccc1 | 39.5%
CC(C)N1CCc2c(sc(NC(=O)c3ccc([N+](=O)[O-])o3)c2C(N)=O)C1 | 55.4% (active)
C=CCOc1ccccc1CN(C(=O)CCl)c1ccc2c(c1)OCO2 | 68.8% (active)
Cc1no[n+]([O-])c1COc1ccc(/C=N/n2nnnc2N)cc1 | 51.9% (active)
O=C(NCc1ccc2c(c1)OCO2)c1cc([N+](=O)[O-])ccc1N1CCCCC1 | 36.2%
CCc1cc(=O)oc2c(C)c(OCC(=O)NCCN3CCOCC3)ccc12 | 48.5% (active)
CO/N=C\C(=N\Nc1ccc(OC)cc1)C(=O)c1ccccc1 | 49.5% (active)
Cc1cccc(NC(=O)COC(=O)Cc2cccs2)c1C | 53.8% (active)
CC(=O)Nc1cc(-c2ccc(F)cc2)cn2c(-c3ccc(S(C)(=O)=O)cc3)cnc12 | 51.4% (active)
CC(=O)N1CCN(c2ccc(NC(=O)c3cccc([N+](=O)[O-])c3)cc2)CC1 | 53.6% (active)
COc1ccc(C2=Nn3c(nnc3-c3ccccc3OC)SC2)cc1OC | 58.7% (active)
CCn1c(=NC(=O)CCS(=O)(=O)c2ccccc2)sc2cccc(OC)c21 | 108% (active)
O=C(c1cc(-c2ccco2)nc2ccccc12)N(Cc1nnc(-c2ccc(Cl)cc2)o1)C1CC1 | -5.73%
Cc1ccc(NC(=O)CN2CCC(NC(=O)C3CCCCC3)CC2)c(Br)c1 | 34%
Cc1ccc(Cn2nc(C)c(NC(=O)c3noc4c3CCCCC4)c2C)cc1 | 53.6% (active)

SMILES | inhibition
CCOC(=O)C(C)Oc1cccc2c(=O)n(CC(=O)Nc3ccc(OCC)cc3)ccc12 (stereo not given) | 60.1% (active)
COc1ccc(C2=CC(=O)CC(C)(C)C2)cc1OC | 59.1% (active)
Cc1cc(C)c2c(NC(=O)CCl)nn(C)c2n1 | 64.2% (active)
CCCCNC(=O)CSc1nc2ccc(NC(=O)CSc3nnc(COc4ccccc4C)n3C)cc2s1 | 61.2% (active)
O=C(CN1CCN(S(=O)(=O)c2cc(Cl)ccc2Cl)CC1)Nc1ccc2c(c1)OCCO2 | 59.6% (active)
CCCN1Cc2cccc(C(=O)NC(C)c3cccs3)c2C1=O (stereo not given) | 38.5%
O=[N+]([O-])c1ccc(Sc2nnnn2-c2ccccc2)c(Cl)c1 | 25.6%
CCOc1ccc(Br)cc1/C(C)=N\NC1=NCCN1 | 36.8%
COc1ccc(C2=CC(=O)OC3(CCCC3)O2)cc1 | 60.5% (active)
O=C(CCl)NCc1cc(-c2ccc(Cl)cc2)no1 | 70.7% (active)
CCN1CCN(c2ccc(S(=O)(=O)N3CCCCC3)cc2NC(=O)/C=C/c2ccc([N+](=O)[O-])cc2)CC1 | 61.8% (active)
Cc1ccc(C)c(NC(=O)CSc2nnc(-c3ccccc3)n2N)c1 | 53% (active)
COc1ccc(CC(N)c2csc(Nc3ncccn3)n2)cc1 (stereo not given) | 26.2%
Cc1cccc(NC(=O)CSC2=NN3CCCC(=O)N=C3S2)c1C | 53.1% (active)
Cc1cc(-c2nn3c(-c4ccccc4)nnc3s2)c2ccccc2n1 | 38.6%
CN(Cc1cccs1)c1nc(-c2cccnc2)nc2ccccc12 | 54.4% (active)
COc1ccc(NC(=O)CSc2nnc(-c3ccccn3)n2N)cc1Cl | 48.5% (active)
CCCc1cc(NCC2CCCO2)n2c(nc3ccccc32)c1C#N (stereo not given) | 40.1%
COc1cccc2c1C(=O)c1c(O)c3c(c(O)c1C2=O)C[C@@](O)(C(C)=O)C[C@@H]3O[C@H]1C[C@H](N)[C@H](O)[C@H](C)O1 | 104% (active)
CCc1ccccc1NC(=O)CSc1nnc([C@@H](NC(=O)OC(C)(C)C)C(C)CC)o1 (stereo not given in full) | 39.5%
